Several values for one entry are separate records, joined by “and”; a condition that tells them apart may be missing. Equal values may be shown once. This is part of a sample that, as a whole, favours compounds with a hit. Of some 83,000 tested, about 20% had one in any assay.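 Percent growth is the endpoint: 0 to 100 indicates growth inhibition (40 means 60% inhibition), 0 means no net growth, and negative values indicate cell death.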 Unmarked numbers belong to inactive results. Activity calls are given as the source filed them. The calls were made as follows: active = growth percent below 10; inactive = the rest.
tested on: MDA-MB-468 breast; assay: NCI-60 one-dose screen, 48 h (100 = growth as untreated, 0 = no growth, -100 = all killed); conditions: 10 µM unless noted

Row | SMILES | growth
1 | COc1cc(/C=N/NC(=O)c2ccc(C)nc2)cc(OC)c1OC | 98.5%
2 | Cc1cc(N2CCSCC2)nc(NC2CCCC(Nc3ccnc4cc(Cl)ccc34)C2)n1 (stereo not given) | -43.7% (active)
3 | COc1ccc(OC)c(NC2=C(SCCc3ccccc3)C(=O)c3ccccc3C2=O)c1 | 65.7%
4 | C=C(C)[C@@H]1CC[C@]2(C(=O)NCCCN(CCC#N)CCC#N)CC[C@]3(C)[C@H](CC[C@@H]4[C@@]5(C)CCC(=O)C(C)(C)[C@@H]5CC[C@]43C)[C@@H]12 | 116% and 90.6%
5 | Nc1ccc2c(c1)Cc1cc(N)c(N)cc1-2 | 76.6%
6 | O=C(/C=C/c1c[nH]c2ccccc12)c1cc2ccccc2o1 | 121%
7 | COc1ccc(C(=O)c2cc3c(N)c(C(=O)Nc4ccc(C)cc4)sc3nc2C)cc1 | -16.8% (active)
8 | COc1ccc(/C=C2\COc3ccc(O)c(O)c3C2=O)cc1OC | -22.8% (active)
9 | O=C1OC(Oc2ccccc2)(c2ccccc2)c2ccccc21 (stereo not given) | 112%
10 | CCCOc1nc(SCCC)nc2c1cnn2-c1ccccc1 | 106%
11 | CC(Br)C(O)c1cc2c(cc1Br)OCO2 (stereo not given) | 108%
12 | O=C(/C=C/C(=O)c1ccccc1)c1ccccc1 | 107%
13 | CCC(CC)NCCCCCNc1cc(OC)cc2cccnc12 | 57.8%
14 | COc1cccc(-c2ccc3c(c2)C2CCN(Cc4ccccc4)C3C2)c1 (stereo not given) | 67.9%
15 | O=C(Nc1ccc(F)cc1)c1ccc(C(=O)Nc2ccc(F)cc2)cc1 | 99.7%

— PubChem BioAssay (NCI)
